From PubChem BioAssay AID1159580 (chemical genetic matrix, 2015)
About 2,000 (36%) of roughly 5,500 compounds were called active. About 18% were inconclusive and are not listed. Cut-off read from the data, not from the text of the source: active = normalized growth mostly below about 0.91 (no sharp cut-off); inconclusive = no clear call, values can overlap the other calls; inactive = mostly above about 0.92. This is one part of the list.

Assay: chemical genetic growth profiling, strain panel (AID 1159580);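 note: tested at 20 µM; growth read once vehicle control cultures reached saturation at 30 °C; 1 = growth at the plate median or of vehicle wells; lower values mean less growth of the strain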
Settings: S. cerevisiae deletion strains, growth OD

Measured: normalized growth

COc1ccc(-c2coc3cc(O)ccc3c2=O)c(O)c1O
inactive: locus YBR009C, strain hhf1, active compounds read low 0.955 | locus YBR171W, strain sec66, active compounds read low 0.984 | locus YCL016C, strain dcc1, active compounds read low 0.94 | locus YCL061C, strain MRC1, active compounds read low 0.925 | locus YCL069W, strain vba3, active compounds read low 0.979 | locus YCR088W, strain abp1, active compounds read low 0.971 | locus YDL005C, strain med2, active compounds read low 0.979 | locus YDL040C, strain nat1, active compounds read low 0.999 | locus YDR001C, strain nth1, active compounds read low 0.976 | locus YDR137W, strain rgp1, active compounds read low 1.06 | locus YDR159W, strain sac3, active compounds read low 1.05 | locus YDR195W, strain ref2 0.992 | locus YDR335W, strain msn5, active compounds read low 0.948 | locus YDR392W, strain spt3, active compounds read low 0.869 | locus YEL003W, strain gim4, active compounds read low 0.977 | locus YEL037C, strain rad23, active compounds read low 0.969 | locus YEL061C, strain CIN8 (second series), active compounds read low 0.963 | locus YER016W, strain bim1, active compounds read low 0.94 | locus YER111C, strain swi4, active compounds read low 0.933 | locus YER155C, strain BEM2 (second series), active compounds read low 0.944 | locus YGL167C, strain pmr1, active compounds read low 0.979 | locus YGL227W, strain vid30, active compounds read low 0.989 | locus YGL240W, strain doc1, active compounds read low 0.964 | locus YHR013C, strain ard1, active compounds read low 0.861 | locus YHR030C, strain SLT2, active compounds read low 1.02 | locus YHR079C, strain IRE1, active compounds read low 1.02 | locus YJL092W, strain hpr5, active compounds read low 0.975 | locus YJL095W, strain BCK1 (second series), active compounds read low 0.952 | locus YJL095W, strain BCK1, active compounds read low 1.01 | locus YJL115W, strain asf1, active compounds read low 0.968 | locus YJL129C, strain trk1, active compounds read low 1.03 | locus YJL154C, strain vps35, active compounds read low 0.988 | locus YJR066W, strain TOR1, active compounds read low 0.927 | locus YKR026C, strain gcn3, active compounds read low 0.995 | locus YKR091W, strain srl3, active compounds read low 0.991 | locus YLL001W, strain dnm1, active compounds read low 0.971 | locus YLL026W, active compounds read low 0.98 | locus YLL041C, strain sdh2, active compounds read low 0.968 | locus YLR027C, strain aat2, active compounds read low 0.93 | locus YLR113W, strain HOG1, active compounds read low 1.01 | locus YLR221C, strain rsa3, active compounds read low 0.92 | locus YLR258W, strain gsy2, active compounds read low 0.947 | locus YLR320W, strain mms22, active compounds read low 0.905 | locus YLR370C, strain arc18, active compounds read low 0.916 | locus YLR384C, strain iki3, active compounds read low 0.998 | locus YML120C, strain ndi1, active compounds read low 1 | locus YMR125W, strain sto1, active compounds read low 1.01 | locus YMR129W, active compounds read low 0.967 | locus YMR205C, strain PFK2, active compounds read low 0.971 | locus YMR231W, strain pep5, active compounds read low 0.937 | locus YNL071W, strain lat1, active compounds read low 0.955 | locus YNL183C, strain NPR1, active compounds read low 0.965 | locus YNL248C, strain rpa49, active compounds read low 0.939 | locus YNL322C, strain KRE1 (second series), active compounds read low 0.974 | locus YNR049C, strain mso1, active compounds read low 0.982 | locus YOR001W, strain rrp6, active compounds read low 0.988 | locus YOR070C, strain gyp1, active compounds read low 0.943 | locus YOR080W, strain dia2, active compounds read low 0.986 | locus YOR231W, strain MKK1, active compounds read low 1.04 | locus YOR270C, strain vph1, active compounds read low 0.96 | locus YOR290C, strain snf2, active compounds read low 0.961 | locus YPL078C, strain atp4, active compounds read low 0.991 | locus YPL240C, strain hsp82, active compounds read low 0.975 | locus YPL256C, strain CLN2, active compounds read low 1.02
active: locus YAL021C, strain ccr4, active compounds read low 0.817 | locus YAL026C, strain drs2, active compounds read low 0.818 | locus YAL030W, strain snc1, active compounds read low 0.874 | locus YBL061C, strain skt5, active compounds read low 0.825 | locus YBR023C, strain chs3, active compounds read low 0.877 | locus YBR231C, strain swc5, active compounds read low 0.837 | locus YBR279W, strain paf1, active compounds read low 0.893 | locus YCL011C, strain gbp2, active compounds read low 0.898 | locus YDR069C, strain doa4, active compounds read low 0.762 | locus YDR297W, strain sur2, active compounds read low 0.898 | locus YDR334W, strain swr1, active compounds read low 0.872 | locus YER015W, strain faa2, active compounds read low 0.737 | locus YFR010W, strain ubp6, active compounds read low 0.873 | locus YGL173C, strain kem1, active compounds read low 0.671 | locus YGL253W, strain hxk2, active compounds read low 0.881 | locus YHR027C, strain rpn1, active compounds read low 0.669 | locus YHR142W, strain chs7, active compounds read low 0.86 | locus YJL164C, strain tpk1, active compounds read low 0.863 | locus YJL166W, strain qcr8, active compounds read low 0.817 | locus YKL160W, strain elf1, active compounds read low 0.902 | locus YLR262C, strain YPT6 (second series), active compounds read low 0.743 | locus YLR342W, strain FKS1, active compounds read low 0.753 | locus YLR357W, strain rsc2, active compounds read low 0.749 | locus YMR058W, strain fet3, active compounds read low 0.333 | locus YNL209W, strain ssb2, active compounds read low 0.633 | locus YOR083W, strain WHI5, active compounds read low 0.866 | locus YOR106W, strain vam3, active compounds read low 0.542 | locus YOR265W, strain rbl2, active compounds read low 0.918 | locus YPL051W, strain arl3, active compounds read low 0.686 | locus YPL106C, strain sse1, active compounds read low 0.813
